Assay outcomes (PubChem BioAssay)
GDH-TPI inh: counter-screen for M. tuberculosis FBA inhibitors: GDH-TPI coupled enzymes; GDH-TPI coupled enzyme counterscreen, NADH absorbance; 360,000 tested, 1.2% active; AID 588335; inhibition, % at 4.8 µM; in the data active = inhibition above about 30%
BioA inh-1: BioA (M. tuberculosis) enzyme inhibition; AID 602481; inhibition, % at 9.99 µM; purified M. tuberculosis BioA enzyme, plate reader; 360,000 tested, 0.096% active; in the data active = inhibition above about 40%; inconclusive = no clear call, values can overlap the other calls
FadD28 binding: blocks FadD28 binding to the bisubstrate probe; fluorescence polarization; inhibition, % at 12.5 µM; AID 588549; 360,000 tested, 0.22% active; in the data active = inhibition above about 8.5%, passing the limit was not always enough; inconclusive = no clear call, values can overlap the other calls
Mtb FBA inh: inhibits M. tuberculosis FBA enzyme; purified M. tuberculosis FBA, fluorescence read-out; AID 588726; 360,000 tested, 2.3% active; P9WQA3; inhibition, % at 1 µM; in the data active = inhibition above about 27%
Target sequence (P9WQA3 whole entry, looked up): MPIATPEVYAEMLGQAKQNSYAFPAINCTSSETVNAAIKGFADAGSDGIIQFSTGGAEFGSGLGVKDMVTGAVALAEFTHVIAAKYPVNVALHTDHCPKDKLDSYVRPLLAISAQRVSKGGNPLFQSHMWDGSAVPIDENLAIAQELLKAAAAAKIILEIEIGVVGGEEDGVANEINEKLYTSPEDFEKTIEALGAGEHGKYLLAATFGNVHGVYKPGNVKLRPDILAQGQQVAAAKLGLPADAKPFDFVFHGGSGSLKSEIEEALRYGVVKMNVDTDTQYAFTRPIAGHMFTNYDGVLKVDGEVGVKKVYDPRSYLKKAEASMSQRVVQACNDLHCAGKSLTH
Mtb hypoxia inh: Mtb hypoxia fluorescent reporter inhibition. 300,000 tested, 0.1% active. AID 1159583. fluorescence inhibition, % (no concentration beside the values). M. tuberculosis hypoxia-regulated fluorescent reporter, fluorescence; in the data active = fluorescence inhibition mostly above about 23%, no sharp cut-off; inactive = mostly below about 17%
BioA inh-2: Mtb BioA enzyme inhibition; shares compounds with BioA inh-1; purified BioA enzyme, plate reader, dose response; max activity, %; 310 tested, under 10 active;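 also: top concentration of the dilution series was 10 µM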
HepG2 tox 2: cytotoxicity in HepG2 cells | plate reader | shares compounds with BioA inh-1 | 310 tested, under 10 active | max activity, %
NIH3T3 tox 5: NIH3T3 viability loss; 310 tested, under 10 active; activity change, negative = cytotoxicity, % at 26 µM; shares compounds with BioA inh-1; NIH3T3 cytotoxicity, plate reader
Numbers stand for hits; 0 = inactive; ? = inconclusive; - = not tested or not shown. An excerpt weighted towards active compounds, which were near 2.9% of everything screened. Unless noted, no rule for the calls is given here.

SMILES	GDH-TPI inh	BioA inh-1	FadD28 binding	Mtb FBA inh	Mtb hypoxia inh	BioA inh-2	HepG2 tox 2	NIH3T3 tox 5
C[C@@H](C(=O)N1CCN(Cc2ccc3c(c2)OCO3)CC1)n1nnc2ccccc2c1=O	0	70	0	0	0	0	0	0
O=C1OC(CN(Cc2ccccc2)Cc2ccccc2)CN1N=Cc1ccc([N+](=O)[O-])o1 (stereo not given)	0	0	0	0	0	-	-	-
O=C(c1cccc(F)c1)N1CC[C@@H]2[C@H]1c1cc(-c3cccc(F)c3)ccc1N[C@@H]2CO	-	73	-	-	-	0	0	0
C[C@H](CO)N1C[C@H](C)[C@H](CN(C)Cc2cccc(F)c2)Oc2cc(-c3cccc(C#N)c3)ccc2S1(=O)=O	-	0	-	-	-	-	-	-
O=C(Nc1ccc(F)c(F)c1)c1ccc(-n2cncn2)c([N+](=O)[O-])c1	0	78.6	0	0	0	0	0	0
CCc1ccc(OCC(=O)N(C)CCC#N)c(Br)c1	0	-	0	0	0	-	-	-
O=C(C[C@@H]1C[C@@H]2c3cc(NC(=O)c4cccnc4)ccc3O[C@@H]2[C@@H](CO)O1)NCCc1ccccc1	-	41	-	-	-	0	0	0
O=C(NC1CCCc2c1cnn2-c1cc(F)cc(F)c1)c1ccc[n+]([O-])c1 (stereo not given)	0	65	0	0	0	0	0	0
O=C(NCCO)c1ccc2[nH]c3c(c2c1)CCCC3	0	0	0	0	0	-	-	-
O=C(CSc1nc2cc(C(=O)O)ccc2c(=O)n1-c1ccc(F)cc1)Nc1ccc(F)c(F)c1F	0	81	0	0	0	0	0	0
CN1c2ccc(-c3cccc(F)c3)cc2[C@H]2[C@H](CCN2C(=O)C2CC2)[C@H]1CO	-	41.0	-	-	-	0	0	0
CCCCNC(=S)N(C)N=Cc1ccc(F)cc1	-	-	-	-	0	-	-	-
COc1ccc(-c2nc3cnccn3c2Nc2ccc3c(c2)OCO3)cc1	0	54	0	0	0	0	0	0
COc1ccc(NC2CCCN(C(=O)c3ccc(C(C)=O)s3)C2)cc1 (stereo not given)	0	83.7	0	0	0	0	0	0
COc1ccc(C2=NN(C(=S)Nc3ccccc3)C(c3ccccc3)C2)cc1 (stereo not given)	0	-	0	0	0	-	-	-
C[C@@H]1CN([C@@H](C)CO)C(=O)c2cc(C#CC3CCCC3)cnc2O[C@H]1CN(C)C(=O)C1CC1	-	0	-	-	-	-	-	-
Fc1ccc(-c2ccc3c(c2)C2CC3CCN2)cc1 (stereo not given)	0	66.3	0	0	-	0	0	0
C[C@@H]1CN([C@@H](C)CO)S(=O)(=O)c2ccc(C3=CCCC3)cc2O[C@H]1CN(C)Cc1cccc(C(=O)O)c1	-	0	-	-	-	-	-	-
Cc1cccn2c(=O)c3cc(C#N)c(=NC(=O)c4ccncc4)n(CCCOC(C)C)c3nc12	0	-	0	0	0	-	-	-
COc1ccccc1NC(=O)N1CC[C@H]2[C@@H]1c1cc(C#Cc3ccc(F)cc3)ccc1N(C)[C@H]2CO	-	0	-	-	-	-	-	-
COc1ccc(NC(=O)c2ccc(-n3cncn3)c([N+](=O)[O-])c2)cc1OC	0	65.6	0	0	0	0	0	0
CO[C@@H]1CN(C)C(=O)c2ccc(NC(=O)C3CC3)cc2OC[C@H](C)N(C(=O)C2CCOCC2)C[C@H]1C	-	0	-	-	-	-	-	-
O=C(Nc1ccccc1)N1CCN(Cc2ccc3c(c2)OCO3)CC1	0	76	0	0	-	0	?	?
CC(C)NC(=O)Nc1ccc2c(c1)C(=O)N([C@@H](C)CO)C[C@H](C)[C@H](CN(C)Cc1ccc(C(F)(F)F)cc1)OCCCC[C@H](C)O2	-	0	-	-	-	-	-	-
CCN(C[C@H]1N[C@H](CO)[C@@H]1c1ccc(-c2ccccc2)cc1)C(=O)COC	-	0	-	-	-	-	-	-
SMILES	GDH-TPI inh	BioA inh-1	FadD28 binding	Mtb FBA inh	Mtb hypoxia inh	BioA inh-2	HepG2 tox 2	NIH3T3 tox 5
CCOc1ccc(C(=O)Nc2cc3c(cc2N2CCCC2)n(CC)c(=O)n3CC)cc1OCC	0	57	0	0	0	0	0	0
COc1ccc(CN(C)C[C@H]2Oc3c(NC(=O)C4CCOCC4)cccc3C(=O)N([C@@H](C)CO)C[C@@H]2C)cc1	-	0	-	-	-	-	-	-
C[C@H](CO)N1C[C@H](C)[C@@H](CN(C)CC2CCOCC2)Oc2cc(-c3cccnc3)ccc2S1(=O)=O	-	0	-	-	-	-	-	-
O=C(c1cc2c(s1)-c1ccccc1OC2)N1CCN(c2ccccc2)CC1	0	0	0	0	0	-	-	-
N#Cc1ccc(-c2ccc3c(c2)[C@@H]2[C@@H](CCN2C(=O)c2ccc(F)cc2)[C@@H](CO)N3)cc1	-	40	-	-	-	0	0	0
COc1ccc2c(ccc[n+]2CC(=O)c2ccccc2)c1	0	0	0	0	0	-	-	-
